Assay results published in PubChem BioAssay (Tox21).
Records with an inconclusive call do not appear. Active and inactive are the calls of the source. Unless noted, calls follow the shape of the full dose curve.

Assays:
[1] = Nuclear factor erythroid 2-related factor 2/antioxidant responsive element (Nrf2/ARE) small molecule agonists: qHTS cell viability counter screen in human keratinocytes (AID 1919968; active = well fitted cell-killing curve with a large enough effect in the repeat runs; also: nearly all actives have a fitted effect of over 55% in size)
In short: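 Fluorescence read-out from CellTiter-Fluor after 1 h at 37 C. Wells held HaCaT-derived ARE-luciferase reporter cells (1,500/well) treated 23 h with DMSO-dissolved compounds. Run in the same wells as the luciferase agonist read.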

[2] = Nuclear factor erythroid 2-related factor 2/antioxidant responsive element (Nrf2/ARE) small molecule agonists: luciferase reporter gene qHTS assay in human keratinocytes (AID 1919969); also: nearly all actives have a fitted effect of over 35% in size; also: potency is read from the fitted curve at half-maximal effect
[3] = target: Gonadotropin-releasing hormone receptor (Homo sapiens) (UniProt P30968); experiment: Human gonadotropin-releasing hormone receptor (GnRHR) small molecule agonists, calcium flux assay in GnRHR-HEK293 cells (AID 1920063); also: nearly all actives have a fitted effect of over 35% in size
In short: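 Calcium-dye fluorescence, Ex/Em=480/540, recorded every 1 sec over 3 min after compound addition to GnRHR-HEK293 cells. Cells had been seeded 18 hours earlier and dye-loaded for 1 hour at 37 C. Fifteen concentrations, triplicates.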

[4] = G protein-coupled receptor (GPCR) small molecule agonists, calcium flux assay: HEK293 wild type cell line counter screen (AID 1920065)
In short: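 Agonist mode; 18 h seeding at 37 C, 1 h dye load at 37 C; compounds pinned from DMSO, ATP as positive control; kinetic fluorescence 480/540 nm, 3 min, 1 s reads; 15 concentrations, triplicate.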

[5] = p53 small molecule agonists, cell-based qHTS assay with human liver microsomes (AID 1963577)
In short: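 p53RE-bla reporter cells were pre-incubated 5 h at 37 C, then treated with compounds plus human liver microsomes (0.5 mg/mL final) and NADPH (0.5 mg/mL final) for 16 h at 37 C. Beta-lactamase activity was read by LiveBLAzer fluorescence after 2 h at room temperature.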

[6] = p53 small molecule agonists, cell-based qHTS assay with human liver microsomes: qHTS cell viability counter screen (AID 1963579); also: nearly all actives have a fitted effect of over 45% in size
In short: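 p53RE-bla cells (4,000/well) were pre-incubated 5 h at 37 C, then given compounds in DMSO plus human liver microsomes (0.5 mg/mL final) and NADPH (0.5 mg/mL final) for 16 h at 37 C. Viability was read by CellTiter-Glo luminescence.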

[7] = p53 small molecule agonists, cell-based qHTS assay with rat liver microsomes: qHTS cell viability counter screen (AID 1963580); also: nearly all actives have a fitted effect of over 45% in size
In short: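 Luminescent ATP readout (CellTiter-Glo, 30 min at room temperature) reports viability of p53RE-bla HCT-116 cells after 16 h at 37 C with test compounds under metabolic activation by rat liver microsomes and NADPH at 0.5 mg/mL final each.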

[8] = p53 small molecule agonists, cell-based qHTS assay: qHTS cell viability counter screen (AID 1963581); also: nearly all actives have a fitted effect of over 45% in size
In short: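 Cytotoxicity read-out: ATP-based luminescence (CellTiter-Glo, 30 min RT) measured in the same wells as the p53 reporter assay, HCT-116 p53RE-bla cells, 16 h compound exposure at 37 C.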

[9] = p53 small molecule agonists, cell-based qHTS assay (AID 1963582; active = well fitted activation curve with a large enough effect in the signal ratio in the repeat runs, not every such curve was filed as active; the % refers to the signal ratio)
In short: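 Fluorescence intensity read-out of a beta-lactamase reporter under a p53 response element. Cells were exposed to DMSO-dissolved compounds for 16 h at 37 C, then developed with FRET substrate for 2 h at RT.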

[10] = target: 5-hydroxytryptamine receptor 2A (Homo sapiens) (UniProt P28223); experiment: 5-hydroxytryptamine receptor 2A (HTR2A) small molecule antagonists, cell-based qHTS assay (AID 1963586); also: nearly all actives have a fitted effect of over 45% in size
In short: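 CHO cells stably expressing human HTR2A were plated for 18 h at 37 C, then loaded with calcium dye for 1 h. Compounds were preincubated 5 min at room temperature before DOI (4 nM solution) was added. Kinetic fluorescence was read for 3 min.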

[11] = target: 5-hydroxytryptamine receptor 2A (Homo sapiens) (UniProt P28223); experiment: 5-hydroxytryptamine receptor 2A (HTR2A) small molecule agonists, cell-based qHTS assay (AID 1963587); also: nearly all actives have a fitted effect of over 30% in size
In short: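 HTR2A-CHO cells, plated 18 h at 37 C/5% CO2, dye-loaded 1 h at 37 C; compounds in DMSO added by pin tool (agonist mode). Intracellular calcium flux read as kinetic fluorescence on FDSS over 2 min at 1 s intervals.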

[12] = target: Muscarinic acetylcholine receptor M1 (Homo sapiens) (UniProt P11229); experiment: Cholinergic receptor muscarinic 1 (CHRM1) small molecule antagonists, cell-based qHTS assay (AID 1963588); also: nearly all actives have a fitted effect of over 40% in size
In short: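 Compounds were tested at 15 concentrations in three independent runs. Dye-loaded CHRM1-CHO cells were exposed 5 min at room temperature before stimulation by acetylcholine added at 50nM. Intracellular calcium was read kinetically on FDSS for 3 min.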

[13] = target: Muscarinic acetylcholine receptor M1 (Homo sapiens) (UniProt P11229); experiment: Cholinergic receptor muscarinic 1 (CHRM1) small molecule agonists, cell-based qHTS assay (AID 1963589); also: nearly all actives have a fitted effect of over 35% in size
In short: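 Calcium flux read-out: kinetic fluorescence at 1 sec intervals after pin-tool compound addition to dye-loaded CHRM1-CHO cells (human M1). Agonist mode; 15 concentrations tested in triplicate independent runs.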

[14] = cAMP Responsive Elements (CRE) small molecule agonists, cell-based qHTS assay (AID 1963590)
In short: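 Beta-lactamase reporter readout: LiveBLAzer B/G FRET substrate, 2 h at room temperature, added after 3 h compound treatment of CRE-bla HEK 293T cells at 37 C/5% CO2.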

[15] = cAMP Responsive Elements (CRE) small molecule antagonists, cell-based qHTS assay (AID 1963591; active = well fitted inhibition curve with a large enough effect in the signal ratio in the repeat runs, not every such curve was filed as active; the % refers to the signal ratio)
In short: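 HEK293T CRE-bla; 18 h preincubation; compound pin-transfer; NKH477 0.25 uM final, 3 h, 37 C; LiveBLAzer FRET substrate 2 h RT.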

[16] = target: Beta-2 adrenergic receptor (Homo sapiens) (UniProt P07550); experiment: Adrenergic beta2 receptor (ADRB2) small molecule antagonists, cell-based qHTS assay (AID 1963592); also: series mostly up to about 92 µM; nearly all actives have a fitted effect of over 50% in size
In short: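 Assay format: CHO-ADRB2 cells, 18-20hr seeding at 37C/5% CO2, then compound plus 1nM isoproterenol agonist mix for 0.5hr RT. Homogeneous time-resolved fluorescence cAMP detection after 1hr, expressed as 665/615 nm ratio.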

[17] = target: D(2) dopamine receptor (Homo sapiens) (UniProt P14416); experiment: Dopamine D2 receptor (DRD2) small molecule antagonists, cell-based qHTS assay (AID 1963595; active = well fitted inhibition curve with a large enough effect in the signal ratio in the repeat runs, with a control signal flat; the % refers to the signal ratio)
In short: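 Antagonism was scored as restored cAMP in HEK293-DRD2 cells. These cells were stimulated with 200 nM NKH477 and 12 nM quinpirole for 30 min at room temperature, in the presence of 0.1 mM Ro20-1724.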

[18] = p53 small molecule agonists, cell-based qHTS assay with rat liver microsomes (AID 1963578)
In short: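 p53RE-bla cells were exposed to compounds together with rat liver microsomes (0.5 mg/mL final) and NADPH (0.5 mg/mL final) for 16 h at 37 C, then read by LiveBLAzer beta-lactamase fluorescence after 2 h at room temperature.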

[19] = target: Beta-2 adrenergic receptor (Homo sapiens) (UniProt P07550); experiment: Adrenergic beta2 receptor (ADRB2) small molecule agonists, cell-based qHTS assay (AID 1963593);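 also: CHO cells stably overexpressing human ADRB2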
In short: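 CHO cells stably over-expressing ADRB2 were plated overnight at 37C, then dosed with compounds plus a stimulation mix containing 100uM IBMX and 25uM Ro-20-1724 for 0.5hr at room temperature. cAMP was measured by HTRF competition, 1hr.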

[20] = target: D(2) dopamine receptor (Homo sapiens) (UniProt P14416); experiment: Dopamine D2 receptor (DRD2) small molecule agonists, cell-based qHTS assay (AID 1963594); also: nearly all actives have a fitted effect of over 35% in size
In short: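 HEK293 cells stably expressing DRD2 were cultured 24 h at 37 C, then given Ro20-1724 (0.1 mM final) and compounds for 10 min at room temperature. NKH477 (200nM) was then added for 30 min. cAMP was read by HTRF.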
% is scaled to controls: 0 for no effect and ±100 for the full control effect.

Sequence of Muscarinic acetylcholine receptor M1 (Homo sapiens) (P11229 whole entry, looked up): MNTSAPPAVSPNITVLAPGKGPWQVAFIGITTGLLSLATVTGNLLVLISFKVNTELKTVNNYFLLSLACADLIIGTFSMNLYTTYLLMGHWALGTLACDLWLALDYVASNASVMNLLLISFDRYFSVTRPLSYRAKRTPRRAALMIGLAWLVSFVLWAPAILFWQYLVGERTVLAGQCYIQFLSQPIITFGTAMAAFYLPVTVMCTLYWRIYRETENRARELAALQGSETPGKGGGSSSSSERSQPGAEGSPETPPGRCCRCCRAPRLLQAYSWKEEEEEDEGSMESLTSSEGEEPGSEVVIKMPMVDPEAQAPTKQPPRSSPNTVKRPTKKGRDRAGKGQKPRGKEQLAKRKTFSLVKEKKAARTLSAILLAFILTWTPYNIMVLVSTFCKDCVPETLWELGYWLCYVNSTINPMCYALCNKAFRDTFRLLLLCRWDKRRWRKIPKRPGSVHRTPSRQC
Sequence of 5-hydroxytryptamine receptor 2A (Homo sapiens) (P28223 whole entry, looked up): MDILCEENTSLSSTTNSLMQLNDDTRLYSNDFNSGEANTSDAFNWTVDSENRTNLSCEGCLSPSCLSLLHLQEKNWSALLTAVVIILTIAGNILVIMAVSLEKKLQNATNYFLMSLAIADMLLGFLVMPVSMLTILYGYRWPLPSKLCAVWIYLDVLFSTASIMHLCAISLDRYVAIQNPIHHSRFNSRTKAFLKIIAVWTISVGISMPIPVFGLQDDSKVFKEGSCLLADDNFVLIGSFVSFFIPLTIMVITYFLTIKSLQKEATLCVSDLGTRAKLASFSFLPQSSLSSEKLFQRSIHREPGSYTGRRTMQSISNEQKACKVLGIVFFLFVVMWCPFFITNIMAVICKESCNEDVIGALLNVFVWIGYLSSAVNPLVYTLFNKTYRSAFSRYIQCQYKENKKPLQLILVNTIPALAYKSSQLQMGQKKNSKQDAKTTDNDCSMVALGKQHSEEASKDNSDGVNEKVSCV
Sequence of Gonadotropin-releasing hormone receptor (Homo sapiens) (P30968 whole entry, looked up): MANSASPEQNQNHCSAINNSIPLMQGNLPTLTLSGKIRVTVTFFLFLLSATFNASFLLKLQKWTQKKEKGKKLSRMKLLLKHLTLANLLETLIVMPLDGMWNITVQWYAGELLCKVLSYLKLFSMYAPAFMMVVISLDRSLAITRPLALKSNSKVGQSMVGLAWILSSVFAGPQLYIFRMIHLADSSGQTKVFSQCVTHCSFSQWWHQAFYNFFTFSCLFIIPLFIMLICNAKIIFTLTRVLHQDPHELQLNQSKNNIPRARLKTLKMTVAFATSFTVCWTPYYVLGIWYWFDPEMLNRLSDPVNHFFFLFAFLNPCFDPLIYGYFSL
Sequence of Beta-2 adrenergic receptor (Homo sapiens) (P07550 whole entry, looked up): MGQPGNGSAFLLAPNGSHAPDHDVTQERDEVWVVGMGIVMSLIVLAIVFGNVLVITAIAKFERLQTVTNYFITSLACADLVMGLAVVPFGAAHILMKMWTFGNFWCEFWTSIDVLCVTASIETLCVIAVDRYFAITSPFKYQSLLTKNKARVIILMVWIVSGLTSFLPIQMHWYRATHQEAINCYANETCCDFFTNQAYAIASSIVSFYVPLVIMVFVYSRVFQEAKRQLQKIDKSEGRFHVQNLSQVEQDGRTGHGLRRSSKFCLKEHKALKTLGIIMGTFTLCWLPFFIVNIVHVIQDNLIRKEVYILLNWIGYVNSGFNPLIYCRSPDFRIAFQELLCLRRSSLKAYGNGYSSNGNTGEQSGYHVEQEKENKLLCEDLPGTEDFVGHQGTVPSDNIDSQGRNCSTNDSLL
Sequence of D(2) dopamine receptor (Homo sapiens) (P14416 whole entry, looked up): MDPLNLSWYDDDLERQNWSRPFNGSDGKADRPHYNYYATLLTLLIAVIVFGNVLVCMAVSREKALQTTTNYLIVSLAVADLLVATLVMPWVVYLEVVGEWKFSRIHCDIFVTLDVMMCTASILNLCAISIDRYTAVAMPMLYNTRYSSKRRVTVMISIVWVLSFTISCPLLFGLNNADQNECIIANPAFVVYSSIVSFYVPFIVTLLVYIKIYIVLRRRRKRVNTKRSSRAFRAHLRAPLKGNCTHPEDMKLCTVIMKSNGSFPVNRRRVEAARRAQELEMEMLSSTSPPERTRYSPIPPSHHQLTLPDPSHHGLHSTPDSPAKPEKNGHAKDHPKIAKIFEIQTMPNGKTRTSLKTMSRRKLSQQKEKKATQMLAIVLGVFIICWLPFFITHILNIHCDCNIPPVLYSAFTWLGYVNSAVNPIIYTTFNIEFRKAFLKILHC

O=C(CCBr)N1CCN(C(=O)CCBr)CC1
inactive: Potency [1] | Potency [2] | Potency [3] | outcome [4] | Potency [5] | Potency [6] | Potency [7] | Potency [8] | Potency [9] | Potency [10] | Potency [11] | Potency [12] | Potency [13] | Potency [14] | Potency [15] | Potency [16] | Potency [17]

CO[Si](OC)(OC)OC
inactive: Potency [1] | Potency [2] | Potency [3] | outcome [4] | Potency [18] | Potency [6] | Potency [7] | Potency [8] | Potency [9] | Potency [10] | Potency [11] | Potency [13] | Potency [14] | Potency [15] | Potency [16] | Potency [19] | Potency [20] | Potency [17]

C[C@@H]1CN(c2c(F)c(N)c3c(=O)c(C(=O)O)cn(C4CC4)c3c2F)C[C@H](C)N1
inactive: activity change, negative = cytotoxicity [1] 1.83% [at 19 µM] | activity, positive = activation [2] -7.44% [at 19 µM] | activity change [3] 0.726% [at 11.8 µM, hits give high values] | activation [4] -0.768% [at 11.8 µM] | activation [5] -0.339% [at 13.5 µM] | activation [18] 0.693% [at 13.6 µM] | activity change, negative = cytotoxicity [8] 5.52% [at 13.5 µM] | activation [9] -0.164% [at 13.5 µM] | activation [14] -1.16% [at 19 µM] | activity change, negative = inhibition [15] -4.06% [at 18.9 µM] | activity change, negative = inhibition [16] 8.12% [at 19 µM] | Potency [19] | activation [20] -2.73% [at 19 µM] | activity change, negative = inhibition [17] 0.614% [at 18.9 µM]

CCOC(=O)CC1(C)OCC(C)O1 (stereo not drawn)
inactive: Potency [1] | Potency [2] | Potency [3] | Potency [5] | Potency [18] | Potency [6] | Potency [7] | Potency [9] | Potency [10] | Potency [11] | Potency [12] | Potency [13] | Potency [14] | Potency [15] | Potency [16] | Potency [19] | Potency [20] | Potency [17]

CC(NC(CCc1ccccc1)C(=O)O)C(=O)N1C(=O)N(C)CC1C(=O)O (stereo not drawn)
inactive: Potency [1] | Potency [2] | Potency [3] | Potency [5] | Potency [18] | Potency [7] | Potency [8] | Potency [9] | Potency [10] | Potency [11] | Potency [12] | Potency [13] | Potency [14] | Potency [15] | Potency [16] | Potency [20] | Potency [17]

Cc1cc(=O)oc2cc(O[C@@H]3SC[C@@H](O)[C@H](O)[C@H]3O)ccc12
inactive: Potency [1] | Potency [2] | Potency [3] | outcome [4] | Potency [18] | Potency [6] | Potency [7] | Potency [9] | Potency [10] | Potency [11] | Potency [12] | Potency [13] | Potency [14] | Potency [15] | Potency [16] | Potency [20]

C[C@@H]1[C@H](O)[C@@H](C)/C=C/C=C\C=C\C=C\C=C\C=C\C=C\[C@H](O[C@@H]2O[C@H](C)[C@@H](O)[C@H](N)[C@@H]2O)C[C@@H]2O[C@](O)(C[C@@H](O)C[C@@H](O)[C@H](O)CC[C@@H](O)C[C@@H](O)CC(=O)O[C@H]1C)C[C@H](O)[C@H]2C(=O)O (stereo in doubt)
active: Potency [2] 68.6 µM
inactive: Potency [1] | Potency [3] | Potency [5] | Potency [18] | Potency [6] | Potency [7] | Potency [8] | Potency [9] | Potency [16] | Potency [19] | Potency [20] | Potency [17]
